SMILES strings stand for the structures. Calls of active or inactive are those of the source.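 The calls were made as follows: active = compounds that inhibit caspase-1 with a complete, partial or top-dose-only concentration response; inactive = the rest.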

Here are results for ten compounds from PubChem BioAssay AID2494 (National Center for Advancing Translational Sciences (NCATS), 2010).

The test has as its target Caspase-1 (Homo sapiens) (UniProt P29466). Put plainly: Confirmation Assay for Allosteric/Competitive Inhibitors of Caspase-1. The note with it: Caspase-1 enzyme, fluorogenic peptide substrate, kinetic rate. The text has this: NIH Molecular Libraries Screening Centers Network [MLSCN] NIH Chemical Genomics Center [NCGC] MLSCN Grant: 1 X01 MH078950-01 PI Name: Dr. James Wells, Dr. Enrique Perez-Paya, Dr.Janice Williams, Dr. Dennis Wolan, a person NCGC Assay Overview: The caspases (Cysteine Aspartyl Protease) comprise a related family of 14 dimeric proteases that are critical mediators of apoptosis (programmed cell death) and inflammation. The caspases represent an important class of drug targets for stroke, ischemia, cancer and inflammatory diseases. […] One goal of this project was to identify compounds that act as allosteric inhibitors via stabilizing the procaspase form of the enzyme. Previous work in Well's laboratory has shown that such allosteric inhibitors can be identified and these act by binding at the dimer interface of enzyme (Hardy, Lam et al., 2004). The biochemical assay was configured using purified caspase 1 at a high enzyme concentration to promote formation of the homodimers and thus facilitate the identification of allosteric inhibitors. The overall goal was to identify reversible inhibitors with better drug-like properties than the currently available set of aspartyl-containing peptidomimetics that covalently bind the active site. Caspase 1 was assayed using the profluorescent substrate […]. After initiation of the assay with substrate the plates were rapidly read using an automated robotic system (Kalypsys, Inc.) to maintain consistent timing. A kinetic mode of detection was used where the initial rate was collected (estimated final product formation was ~10%). Compounds were screened as a concentration-titration series that ranged from 57 uM to 0.7 nM. Below is the protocol used for caspase 1.
Caspase-1 was dispensed ([…]) into a 1536-well black solid-bottom microplate (Greiner Bio-One, Monroe, USA) using a Bio-RAPTR (Beckman Coulter, Fullerton, USA) nanoliter dispenser for automated addition of reagents, to give a final enzyme concentration of 2 nM. Assay buffer was 50 mM HEPES, pH7.4, containing 1M sodium citrate, 100 mM NaCl, 0.1 mM EDTA, 10 mM DTT, 0.01% CHAPS, 1% DMSO, and 0.1 mg/mL bovine serum albumin (BSA). Aliquots of test compound (23 nL) from a DMSO stock solution were transferred to the enzyme-containing wells using a pintool transfer station (Kalypsys Inc., San Diego, USA), and the plates were incubated for 15 min at room temperature. Each compound was added as a 12-point titration in duplicate. Substrate was dispensed ([…]) to give a final caged fluorescent peptide substrate (Ac-LEHD-AMC) concentration of […], and the initial reaction rate was monitored over 20 min at room temperature. Free AMC was measured by fluorescence detection (lex=340 nm, lem=450) with a ViewLux charge-coupled device-based imager (PerkinElmer, Waltham, USA). Percent inhibition was calculated from the median values of the uninhibited and the uncatalyzed controls, and IC50 values were determined by fitting the concentration-response data with a four-parameter Hill equation as previously described (http://www.ncgc.nih.gov/pub/openhts/curvefit/).
In the case of `CC(=O)N[C@H](C(=O)N[C@@H](C)C(=O)N[C@H](C#N)CC(=O)O)C(C)C`, the compound was classed as inactive. With `CONC(=O)C[C@@H](C#N)NC(=O)[C@@H]1CCCN1C(=O)[C@@H](NC(=O)c1ccc(N)c(Cl)c1)C(C)(C)C`, the Potency is 145 nM (active). Still for that read-out and setting: to `CC(C)(C)[C@H](NC(=O)c1ccc(N)c(Cl)c1)C(=O)N1CCC[C@H]1C(=O)N[C@H](C#N)CC(=O)O` belongs 0.316 nM (active); to `CC(C)(C)[C@H](NC(=O)c1cc(Cl)cc(Cl)c1)C(=O)N1CCC[C@H]1C(=O)N[C@H](C#N)CC(=O)O`, 0.436 nM (active); to `CC(=O)N[C@@H](Cc1ccc(O)cc1)C(=O)N[C@H](C(=O)N[C@@H](C)C(=O)N[C@H](C#N)CC(=O)O)C(C)C`, 2.51 nM (active). Same read-out and setting: to `Cc1ccccc1C(=O)N[C@H](C(=O)N1CCC[C@H]1C(=O)N[C@H](C#N)CC(=O)O)C(C)(C)C` belongs 2.78 nM (active). On to `CCOC(=O)C[C@@H](C#N)NC(=O)[C@@H]1CCCN1C(=O)[C@@H](NC(=O)c1ccc(N)c(Cl)c1)C(C)(C)C`, for which the Potency was 145 nM (active). Still for that read-out and setting: to `COc1ccc(C(=O)N[C@H](C(=O)N2CCC[C@H]2C(=O)N[C@H](C#N)CC(=O)O)C(C)(C)C)cc1Cl` belongs 0.439 nM (active); to `CC(C)(C)[C@H](NC(=O)c1ccc(C(F)(F)F)cc1)C(=O)N1CCC[C@H]1C(=O)N[C@H](C#N)CC(=O)O`, 8.33 nM (active). The same measure, in the same setting: the figure for `CC(C)(C)[C@H](NC(=O)c1ccc(N)c(Cl)c1)C(=O)N1CCC[C@H]1C(=O)N[C@H](C#N)Cc1nn[nH]n1` is 20.4 nM (active).
